In PubChem BioAssay:

System: Noggin (protein binding on small-molecule microarray)
Experiment: Noggin binders on small-molecule microarray, primary screen, biochemical, 635/667 nm fluorescence (AID 1095);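 note: score merges 667 nm feature fluorescence with signal to noise over triplicate slides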
Details: 635 nm fluorescence, higher = more signal

First: C=CCC(OC(C)=O)[C@@H]1[C@@H](N(Cc2ccc(-c3ccccc3)cc2)C(=O)c2ccc(-c3ccccc3)cc2)c2cc(OCCCO)ccc2N1C(=O)c1ccc2ccccc2c1 (some centres undefined)
Second: CCOC(=O)C[C@H]1[C@H](OC(=O)c2cc3ccccc3oc2=O)[C@@H](NC(=O)c2ccc3ccccc3n2)c2cc(OCCCO)ccc2N1C(=O)Cc1ccc(OC)cc1
The composite z-score of the first is lower: 0.479 for the first, 0.638 for the second.

First: Cc1ccc(S[C@]2(C(=O)NCC(F)(F)F)CC(=O)N(Cc3cc(C(F)(F)F)cc(C(F)(F)F)c3)[C@@H]2c2ccc(CO)cc2)cc1
Second: Cc1ccc(N2C(=O)c3ccccc3[C@@H](C(=O)NCCCN(C)C)[C@@H]2c2ccc(CO)cc2)nc1
The composite z-score of the first is higher: -0.556 for the first, -0.572 for the second.

First: COC(=O)[C@@]1(Cc2ccc(OC)cc2)[C@H]2c3cc(C(=O)N4CCCC4)n(CCc4c[nH]c5ccc(O)cc45)c3C[C@H]2CN1C(=O)c1ccccc1
Second: COC(=O)[C@@]1(Cc2ccccc2)[C@H]2c3cc(C(=O)N4CCCC4)n(CCc4ccccn4)c3C[C@H]2CN1C(=O)c1ccccc1
The composite z-score of the first is lower: -0.0208 for the first, 0.678 for the second.

Compared with `NC(=O)[C@@]1(Cc2ccccc2)COC(c2ccc(OCCCO)cc2)=N1`, `[N-]=[N+]=Nc1ccccc1C[C@]1(C(=O)NCCN2CCOCC2)COC(c2ccc(OCCCO)cc2)=N1` is higher in composite z-score: -0.555 for the first, 0.0424 for the second.

First: COCCOC(=O)N1C(=O)[C@@]2(c3cc(C#CCCO)ccc31)[C@H](C(=O)Nc1nc3ccccc3s1)[C@H]1C(=O)O[C@H](c3ccccc3)[C@H](c3ccccc3)N1[C@@H]2c1ccc(O)cc1
Second: NC(=O)NCC#Cc1ccc2c(c1)[C@]1(C(=O)N2)[C@H](c2ccccc2OCCO)N2[C@H](c3ccccc3)[C@H](c3ccccc3)OC(=O)[C@H]2[C@@H]1C(=O)NC[C@H](O)c1ccccc1
The composite z-score of the first is higher: 0.797 for the first, -0.0053 for the second.

First: COc1ccc([Si](C)(C)[C@@H]2[C@@H](CCO)O[C@]3(C(=O)N(Cc4ccccc4)c4ccc(N5CCOC5=O)cc43)[C@H]2C)cc1
Second: O=C1OCCC=C[C@H]2OC34C=CCN(c5ccc6ccccc6c5)C(=O)[C@H]3N(CCCO)C(=O)[C@@H]4C12 (some centres undefined)
The composite z-score of the first is higher: 0.446 for the first, -2.16 for the second.

Going from `C=C(/C(=C/C[C@H](OC(C)=O)c1ccc(CO)o1)c1cnc2ccccc2c1)C(C)C` to `CCOC(=O)C1=C[C@@H](C(C)(C)C)N(S(=O)(=O)c2ccc(C)cc2)[C@H]1c1cccc2ccccc12`, the composite z-score falls from 1.6 to 0.171.

Compared with `COCC(=C=CC[C@H](O)c1ccc(OCCO)cc1)CCO`, `COC(=O)[C@@H]1N=C(c2ccc(OCCCO)cc2)O[C@@H]1C` is lower in composite z-score: 1.21 for the first, 0.0641 for the second.

Compared with `C=CC[C@@]1(C(=O)NCCCOC)N=C(c2ccc(OCCCO)cc2)O[C@@H]1c1ccccc1`, `CCCC[C@@H](O)C1=C(COc2ccccc2)C[C@H]2C(=O)N(Cc3ccccc3)C(=O)[C@H]2[C@H]1CO` is higher in composite z-score: 0.0729 for the first, 0.517 for the second.

Going from `Cc1ccc(F)cc1S(=O)(=O)N[C@@H]1CCN(Cc2ccc(Br)cc2)C1` to `OCCCC1=CC(c2ccc(CN3CCCC3)cc2)N(Cc2cc3c(cc2Br)OCO3)CC1` (centres undefined), the composite z-score falls from 1.21 to 0.386.

Compared with `COC(=O)C1=CC(CCCO)=CC(c2ccc(CN3CCCC3)cc2)N(Cc2cccc(OC(F)(F)F)c2)C=C1C(=O)OC` (centres undefined), `COC(=O)[C@@]1(Cc2ccc(F)cc2)[C@H]2c3cc(C(=O)N(C)C)n(Cc4ccc(OC(F)(F)F)cc4)c3C[C@H]2CN1C(=O)c1ccccc1` is higher in composite z-score: -0.116 for the first, 0.149 for the second.

Going from `CC(CO)N1C(=O)[C@@H]2[C@H]3C(=O)OCC=C[C@H]3OC23C=CCN(Cn2nnc4ccccc42)C(=O)[C@@H]13` (some centres undefined) to `CC(C)NC(=O)[C@@]1(c2ccc([N+](=O)[O-])cc2)CC(=O)N(C2CCCCC2)[C@@H]1c1ccc(CO)cc1`, the composite z-score rises from -0.746 to 1.77.

Compared with `O=C1CS(=O)(=O)C(c2cccc([N+](=O)[O-])c2)N1c1ccccc1` (centres undefined), `CC(C)[Si](C#C[Si](C(C)C)(C(C)C)C(C)C)(O[C@H](c1ccccc1)c1cn(Cc2ccccc2)nn1)C(C)C` is higher in composite z-score: 0.253 for the first, 0.751 for the second.

First: COCCOC(=O)N1C(=O)[C@@]2(c3cc(C#CC4=CCCCC4)ccc31)[C@H](c1ccccc1OCCO)N1[C@H](c3ccccc3)[C@H](c3ccccc3)OC(=O)[C@H]1[C@@H]2C(=O)N1CCN(c2ncccn2)CC1
Second: C[N+](C)(C)CCCC[C@@H]1NC(=O)[C@@H]2C[C@H](C(=O)NCCCCCCN)[C@H](c3cccc(OCCO)c3)N2C1=O
The composite z-score of the first is higher: 0.729 for the first, 0.47 for the second.

`CCCC=C(CCC)[C@@H](NS(=O)(=O)CC12CCC(CC1=O)C2(C)C)c1ccc(C(=O)OC)cc1` (some centres undefined) gave a composite z-score of -0.132.
